Most compounds without a hit are left out; they make up all but 6.1% or so of the library.
S2 tox = Viability Counterscreen for Primary qHTS for Inhibitors of ATXN expression; S2 cells (HEK-293 line with an ATXN2-luciferase reporter) viability, CellTiter-Fluor protease fluorescence, 24 h; Potency, µM (doses to about 56.7 µM), most hits filed as cytotoxic; hit rate 0.49% among 400,000; further: nearly all actives have a fitted effect of over 40% in size
RORgamma inh = qHTS for inhibitors of ROR gamma transcriptional activity; Nuclear receptor ROR-gamma (Mus musculus), P51450; Drosophila S2 Gal4-RORgamma UAS-luciferase reporter, 20 h; Potency, µM (series often up to 53.6 µM), without a hit: at the highest dose activity change, negative = inhibition, usual class: inhibitors; hit rate 5.4% among 310,000; AID 2551, 2010; further: on the % scale 0 is the no-effect control and ±100 the full control effect; nearly all actives have a fitted effect of over 60% in size
Target sequence (P51450 whole entry, looked up, the tested form may be a part): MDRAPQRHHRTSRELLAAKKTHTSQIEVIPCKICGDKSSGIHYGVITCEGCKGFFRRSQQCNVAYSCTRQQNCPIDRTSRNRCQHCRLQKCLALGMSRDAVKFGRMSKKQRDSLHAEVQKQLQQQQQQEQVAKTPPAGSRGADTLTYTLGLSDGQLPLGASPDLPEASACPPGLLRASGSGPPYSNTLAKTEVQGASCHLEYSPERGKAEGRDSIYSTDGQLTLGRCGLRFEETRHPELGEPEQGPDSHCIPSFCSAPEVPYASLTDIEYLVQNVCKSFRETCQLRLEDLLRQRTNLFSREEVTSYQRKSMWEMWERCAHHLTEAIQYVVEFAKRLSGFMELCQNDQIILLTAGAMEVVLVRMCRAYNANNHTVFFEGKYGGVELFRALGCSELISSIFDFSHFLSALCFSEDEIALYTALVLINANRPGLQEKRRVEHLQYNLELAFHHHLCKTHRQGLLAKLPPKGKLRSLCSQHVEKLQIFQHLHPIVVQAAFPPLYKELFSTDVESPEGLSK
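A Gal4/UAS one-hybrid system in insect cells: metallothionein-promoter Gal4–ROR gamma fusion plus Photinus luciferase reporter. Copper sulfate 700 uM final, 20 hr ambient incubation, luminescent detection after 10 min with reagent.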
ATXN2 expr inh = Primary qHTS for Inhibitors of ATXN expression; Potency, µM (highest dose often 57 µM), inactives show top-dose activity change, negative = inhibition, actives largely listed as inhibitors; AID 1745845, 2022; HEK-293 ATXN2-luciferase reporter, luminescence, 24 h; hit rate 0.72% among 360,000; further: on the % scale 0 is the no-effect control and ±100 the full control effect; nearly all actives have a fitted effect of over 55% in size
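ATXN2-luciferase reporter cells (luciferase flanked by upstream and downstream ATXN2 gene portions) were treated 24 h at 37 °C with compounds at up to 57 uM. SteadyGlo luminescence gave expression; GF-AFC fluorescence gave viability.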
TGFb inhibitor = qHTS for Inhibitors of TGF-b. HepG2 CAGA-GFP TGF-b/SMAD3 reporter, GFP fluorescence, 18 h; TGF-beta stimulated, 500 pg/mL final. Potency, µM (doses to about 46.1 µM), for inactives: at the highest dose activity, negative = inhibition, actives largely listed as inhibitors. hit rate 1.2% among 410,000. AID 588855, 2011; further: on the % scale 0 is the no-effect control and ±100 the full control effect; nearly all actives have a fitted effect of over 65% in size
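Inhibition of TGF-beta-driven CAGA-GFP reporter expression in HEPG2 cells is measured by cellular GFP fluorescence after 18 h stimulation with 500 pg/mL recombinant TGF-beta in 1% FBS medium at 37 degrees C.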
HepG2 tox = qHTS for Inhibitors of TGF-b: Cytotox Counterscreen; HepG2 CAGA-GFP viability, ATP luminescence, 18 h; Potency, µM (top dose mostly 46.1 µM), for inactives: top-dose activity change, negative = cytotoxicity, usual class: cytotoxic; hit rate 0.76% among 410,000
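HepG2 CAGA-GFP cells (1000/well, DMEM with 1% FBS) received compound, then TGF-beta at 500 pg/mL final, and were incubated 18 hours at 37 degrees C. Viability was read by CellTiter-Glo luminescence. Media-only wells were set as complete cell-killing and DMSO as no toxicity.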
Gal4-VP16 FLuc = VP16 counterscreen qHTS for inhibitors of ROR gamma transcriptional activity; Drosophila S2 Gal4-VP16 UAS-luciferase, luminescence, 20 h; Potency, µM (series often up to 53.6 µM), for inactives: at the top dose activity, negative = inhibition, most hits filed as inhibitors; AID 2546, 2010; hit rate 3.5% among 310,000;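 further: Gal4-VP16 expression switched on by copper sulfate through the metallothionein promoter; on the % scale 0 is the no-effect control and ±100 the full control effect; nearly all actives have a fitted effect of over 50% in size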
Active calls of the source: *; i = inactive; ? = inconclusive; . = no result given; ! = a repeat was not active; [ ] = another dose, or the depositor's remark. The call rests on the fitted dose curve; in most records, active means well fitted curve in the direction sought with a large enough effect; inconclusive means small, poorly fitted or top-dose-only effect, or another doubt; inactive means no such curve, though single readings can be large; an effect the other way counts as inactive or inconclusive. Potency means the concentration at half of the fitted maximal effect.

SMILES	S2 tox	RORgamma inh	ATXN2 expr inh	TGFb inhibitor	HepG2 tox	Gal4-VP16 FLuc
COCCn1c(=S)[nH]c2cc(C(=O)N(CCO)Cc3ccccc3)ccc2c1=O	i	11µM*	3%	0%	-3%	?
CCCNC(=S)Nc1cc2oc3ccccc3c2cc1OC	?	4.5µM*	?	?	-78%	7.1µM*
O=C(C[N+]1(CCO)CCOCC1)c1ccc(F)c2ccccc12	.	.	.	14%	4%	.
O=C1/C(=C\c2ccc(O)c(O)c2)SC(=S)N1Cc1ccccc1	28µM*	-12%	?	?	-75%	?
Cc1cc(N/N=C2\CC(C)CC(C)(C)C2)nc2ccccc12 (configuration not stated)	i	13µM*	-30%	?	-52%	-4%
COc1ccc2c(c1)-c1nc(-n3ncc(C(=O)NCc4cccnc4)c3C3CC3)ncc1CC2	i	.	.	.	.	.
CCc1nc2ccccc2n1CCc1ccccc1	i	8.9µM*	4%	-17%	0%	2%
COc1ccccc1N1CCN(Cc2cc(=O)oc3cc(C)ccc23)CC1	i	.	-11%	-7%	-34%	.
Cc1cc(-c2ccc(S(=O)(=O)Nc3ccc(Br)c(C)c3)s2)on1	.	.	.	13µM*	-51%	.
CCOc1ccc(NC(=S)NCCCc2ccccc2)cc1	i	5µM*	-5%	-26%	-21%	?
CC(=O)c1nnn(-c2ccc(C)cc2Cl)c1C	.	.	.	-13%	3%	.
S=c1[nH]nc(-c2ccco2)n1/N=C/c1cccc(Cl)c1	i	14µM*	-26%	-20%	-19%	-16%
Cn1c(O)c(N=NC(N)=S)c2ccccc21	.	1.1µM*	.	.	.	3.2µM*
Cc1ccc(NC(=O)COc2ccccc2C(N)=O)cc1S(=O)(=O)N1CCCCCC1	15µM*	.	?	?	-18%	.
Cc1scc(C(=O)N/N=C/c2ccc(Cl)s2)c1C	i	14µM*	64%	-21%	-54%	13µM*
Cc1cc(C(=O)N(Cc2cc3cc4c(cc3nc2N2CCOCC2)CCC4)CC2CCCO2)c(=O)[nH]c1C (configuration not stated)	i	.	.	.	.	.
CN(Cc1c(F)cccc1Cl)C(=O)c1cccc(S(=O)(=O)N2CCN(Cc3ccccc3)CC2)c1	i	.	-10%	?	-16%	.
NC(Cc1ccc(Cl)cc1)c1csc(Nc2ccc(C(F)(F)F)cn2)n1 (configuration not stated)	32µM*	.	-23%	?	-98%	.
CC(C)OC(=O)c1ccc(NC(=O)c2cncc(Br)c2)cc1	i	?	7%	?	-37%	-10%
COC(=O)c1ccccc1NC(=O)CCC(=O)N1CCOc2ccccc21	i	.	9%	0%	3%	.
NC(N)=N/N=C/c1ccc2cccc(OCc3ccccc3)c2n1	?	-26%	30µM*	?	-84%	-21%
CSc1ccccc1C(=O)NCC1Cc2cccc(-c3ncccc3C)c2O1 (configuration not stated)	i	.	.	.	.	.
Nc1ccc(/C=C/c2nc3ccccc3s2)cc1	.	.	.	0%	-13%	.
CCOc1ccc(NC(=O)c2cnn3c2NC(c2ccccc2)=CC3c2cccc(OC)c2OC)cc1 (configuration not stated)	i	.	7%	-4%	1%	.
CCCCCCCCCCCCOC(=O)N1CCN(/[N+]([O-])=N/Oc2ccc([N+](=O)[O-])cc2[N+](C)=O)CC1	.	.	.	-2%	-42%	.
SMILES	S2 tox	RORgamma inh	ATXN2 expr inh	TGFb inhibitor	HepG2 tox	Gal4-VP16 FLuc
CCCSC1=C(C#N)C(c2ccc(OC)cc2)C2=C(CC(C)(C)CC2=O)N1 (configuration not stated)	i	?	-22%	?	-30%	-16%
CCN(CC)c1ccc(C(=S)NC2CCCCC2)cc1	i	8.9µM*	0%	1%	-38%	14µM*
O=C(/C=C/c1ccc(O)c(O)c1)c1ccc(S(=O)(=O)N2CCCCCC2)cc1	i	13µM*	-21%	-91%	-69%	?
Cc1ccc(NC(=S)NNC(=O)c2c(Cl)c(C)nn2C)cc1	i	4µM*	-4%	?	-24%	?
CCCCc1ccc(/C(C)=N/Nc2cc(N3CCOCC3)nc(C)n2)cc1	.	13µM*	.	?	-36%	?
CCCCCC(=O)Nc1ccc(NC(=O)c2cc3ccccc3o2)c(OC)c1	i	.	?	-14%	-21%	.
Cc1ccccc1CSCC(=O)N/N=C/c1cccs1	i	18µM*	9%	1%	-18%	-25%
Clc1ccccc1CN1CCC(Cc2ccccc2)CC1	i	-36%	8%	-22%	-41%	?
CCCCN(C)CC(O)Cn1cc(/C=C/C(=O)c2ccc(Br)cc2)c2ccccc21 (configuration not stated)	.	.	-9%	?	-97%	.
COc1cc2nc(N3CCCC(O)C3)c(CNCc3ccccc3C(F)(F)F)cc2c(OC)c1OC (configuration not stated)	i	.	.	.	.	.
Clc1ccc(C2Nc3cccc4cccc(c34)N2)c(Cl)c1	i	.	-12%[11.3 µM]	-25%	-30%	.
COc1cccc(NC(CNS(=O)(=O)c2ccc(C)cc2)c2ccccc2)c1 (configuration not stated)	?	.	?	14µM*	-94%	.
CCOC(=O)SC1=N/C(=C\c2ccc(N(C)C)cc2)C(=O)S1	i	13µM*	8%	2%	-15%	?
CCOc1ccc(CNC(=O)c2ccc3nc(Cc4ccc(OC)cc4)oc3c2)cc1OC	i	.	-23%	-24%	-1%	.
CCN(CC)c1ccc(C(=O)N2CCc3c([nH]c4ccccc34)C2c2ccc(F)cc2)cc1 (configuration not stated)	.	.	.	-10%	-15%	.
CC[C@H](C)[C@H](NC(=O)CNC(=O)[C@H](CCCNC(=N)N)NC(=O)[C@H](CO)NC(=O)[C@H](C)NC(=O)[C@H](Cc1ccc(O)cc1)NC(=O)[C@H](Cc1c[nH]c2ccccc12)NC(=O)[C@H](C)NC(=O)[C@@H]1CCCN1C(=O)[C@H](CC(N)=O)NC(=O)[C@@H](NC(=O)[C@H](CC(=O)O)NC(=O)[C@@H]1CCCN1C(=O)[C@@H](NC(=O)[C@H](CCCNC(=N)N)NC(=O)[C@@H](NC(=O)[C@H](CCC(=O)O)NC(=O)[C@H](CCSC)NC(=O)[C@H](CO)NC(=O)[C@H](Cc1cnc[nH]1)NC(=O)[C@H](CCCNC(=N)N)NC(=O)[C@H](Cc1cnc[nH]1)NC(=O)[C@@H](NC(=O)[C@H](CCCNC(=N)N)NC(=O)[C@@H](N)CO)[C@@H](C)O)[C@@H](C)CC)[C@@H](C)O)[C@@H](C)CC)C(=O)N[C@@H](CCCNC(=N)N)C(=O)N1CCC[C@H]1C(=O)N[C@H](C(=O)NCC(=O)N[C@@H](CCCNC(=N)N)C(=O)N[C@@H](Cc1ccccc1)C(N)=O)C(C)C	.	4%	.	.	.	5%
Cc1oc2cc3oc(=O)c(CCC(=O)NCCC(=O)O)c(C)c3cc2c1C	i	-7%	.	-19%	-2%	-12%
CC1C/C(=N/NC(=O)c2ccc(CSc3nc4ccccc4[nH]3)cc2)CC(C)(C)C1 (configuration not stated)	i	17%	-5%	0%	-1%	-6%
Cc1ccc(CN(C)C(=O)c2ccc(NS(=O)(=O)c3ccc4[nH]c(=O)[nH]c4c3)cc2)cc1	i	.	10%	?	5%	.
COc1cc(/C=C2/SC(=S)N(CC(=O)Nc3nc4ccccc4s3)C2=O)cc(OC)c1OC	i	10µM*	6%	-2%	8%	-2%
CCOc1ccc(/C=N/n2c(COc3ccccc3)n[nH]c2=S)cc1OC	i	-33%	.	43%	3%	-5%
O=C(/C=C(\O)c1ccccc1)C(=O)NNC(=O)c1ccccc1	i	?	17%	10%	5%	?
Cc1cccc(NC(=O)c2nc[nH]c2C(=O)Nc2cc(Br)ccc2F)c1	i	.	-5%	14%	-13%	.
